# Bioassay records deposited in PubChem by National Center for Advancing Translational Sciences (NCATS).
# Cycloheximide cs = Cycloheximide Counterscreen for Small Molecule Inhibitors of Shiga Toxin | cell reporter, cycloheximide protein synthesis inhibition counterscreen | max response, % | 300,000 tested, 12% active; in the data active means max response mostly above about 13%, no sharp cut-off; inactive means mostly below about 14%; further: read at 38.3 µM for the half of the compounds with a filed dose; 0% is about no effect
# Pf growth 48h = Primary qHTS for delayed death inhibitors of the malarial parasite plastid, 48 hour incubation; P. falciparum luciferase growth in erythrocytes, 48 h; Potency, µM (top dose mostly 28.7 µM), without a hit: top-dose activity change, negative = inhibition, actives largely listed as inhibitors; 310,000 tested, 5.9% active; AID 504832, 2011; further: potency means the concentration at half of the fitted maximal effect; on the % scale 0 is the no-effect control and ±100 the full control effect
#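 Compounds are pin-transferred into medium, infected erythrocytes (2% hematocrit, 0.1% parasitemia final) are added, and plates sit one parasite generation at 37 C in 5% CO2. Detection reagent is then added and luminescence measured.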
# Shiga inhibitor = A qHTS for Small Molecule Inhibitors of Shiga Toxin; Vero cells, Shiga toxin protein synthesis inhibition reporter; inhibition, % at 38.7 µM; 290,000 tested, 9.2% active; AID 2315, 2010; in the data active means inhibition mostly above about 28%, no sharp cut-off; inactive means mostly below about 43%; further: 0% is about no effect
# Pf growth 96h = Primary qHTS for delayed death inhibitors of the malarial parasite plastid, 96 hour incubation; P. falciparum luciferase reporter growth, 96 h; Potency, µM (top dose mostly 28.7 µM), for the others: at the highest dose activity change, negative = inhibition, hits mostly inhibitors; 320,000 tested, 6.9% active; further: potency means the concentration at half of the fitted maximal effect; on the % scale 0 is the no-effect control and ±100 the full control effect
#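 P. falciparum expressing integrated firefly luciferase grown in erythrocytes (2% hematocrit, 0.05% parasitemia final) with compounds for 96 hours at 37 C, 5% CO2. Growth inhibition read as loss of luminescence after adding luciferase detection reagent.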
# HCMV antiviral = qHTS Assay for inhibitors of the human cytomegalovirus (HCMV); HFF cells, HCMV-luciferase reporter, 72 h; hits give low values; activity change, negative = inhibition, % at 57.5 µM; 410,000 tested, 4.5% active; AID 1259415, 2018; in the data active means activity change below about -60%; inconclusive means no clear call, values can overlap the other calls; inactive means above about -39%; further: on the % scale 0 is the no-effect control and ±100 the full control effect
#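 Screen run at 2 compound doses on HFFs infected with reporter HCMV, MOI 1 PFU/cell. Luciferase activity from cell lysates at 72 h post infection gave inhibition relative to buffer-only and Salinomycin wells.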
# * marks the source's active call; other numbers are inactive results; i = inactive; ? = inconclusive; . = no result shown. Most compounds without a hit are left out; they make up all but 20% or so of the library. Unless noted, the call rests on the fitted dose curve; in most records, active means well fitted inhibition curve with a large enough effect; inconclusive means small, poorly fitted or top-dose-only effect, or another doubt; inactive means no such curve, though single readings can be large or run the other way.
SMILES,Cycloheximide cs,Pf growth 48h,Shiga inhibitor,Pf growth 96h,HCMV antiviral
O=C(C1CC(c2ccccc2O)=NO1)N1CCCC1 (configuration not stated),38*,56%,78*,24%,11
CC(C)(C)n1cn[nH]c1=S,-2,-5%,28,22%,-17
CC(NCC(=O)Nc1cc(S(=O)(=O)N2CCOCC2)ccc1N1CCOCC1)c1ccco1 (configuration not stated),.,?,.,5.9µM*,-6
Cc1ccc(OCC(=O)N(Cc2sccc2C)C2CCS(=O)(=O)C2)cc1 (configuration not stated),.,.,.,.,-3
CCO[C@@H]1OC(C(=O)N2CCCCCCC2)=C[C@H](C2CCCCC2)[C@H]1CCCO,1,10µM*,-6,?,3
CCOc1ccc(-c2nnc(SCc3nnc(-c4ccccc4)o3)n2-c2ccccc2F)cc1,20*,.,52,-24%,-35
O=C(c1ccco1)N1CCN(C23CC4CC(CC(C4)C2)C3)CC1,1,-20%,2,-2%,39
CCOC(=O)c1oc2ccc(S(=O)(=O)n3nc(-c4cc(OCC)c(OCC)c(OCC)c4)cc3N)cc2c1C,.,.,.,.,34
CC1C(=O)N2CCCc3cc(NC(=O)C(=O)NCc4ccc5c(c4)OCO5)cc1c32 (configuration not stated),.,8.3µM*,.,7.4µM*,17
CCOC(=O)/C=C/[C@@H](CCC(=O)OC)NC(=O)C(F)(F)F,.,.,.,.,-16
CCCC(=O)NCC1(N(C)C)CCCCC1,.,.,.,.,19
Cc1ccc(-c2nnc(-c3cccc4ccccc34)o2)cc1,.,.,.,.,29
COc1ccc(NC(=O)c2c(NC(=O)CNCc3ccco3)sc3c2CCC3)cc1,8,2.6µM*,5,?,17
Cc1nn2c(-c3cccnc3)ccnc2c1-c1ccccc1,25*,3%,41*,-8%,?
NC(=O)c1ccccc1N/C=C/C(=O)c1ccc(Cl)cc1Cl,33*,i,72*,201%,43
O=C(Cc1ccccc1)NCCSCc1ccccc1,19*,8%,26,-18%,-3
NS(=O)(=O)c1ccc(N=Nc2ccc(=O)[nH]c2O)cc1,10,?,13,?,-36
COC(=O)C(c1cccc(OC)c1)(c1cn(C)c2ccccc12)C(Nc1ccccc1)c1ccccc1 (configuration not stated),.,.,.,.,-6
CCCCn1c(NCc2ccccc2O)nc2ccccc21,11,?,20,54%,24
COc1ccc(OC)c(/C=N/NC(=O)c2[nH]nc3c2CCc2ccccc2-3)c1,5,11%,-11,9%,-38
O=C(Nc1ccc2c(c1)CCC2)c1c(F)cccc1Cl,54*,370%,112*,459%,-61*
CC(=O)c1ccc(S(=O)(=O)N2CCCc3ccccc32)cc1,11*,10%,27,?,30
COC(=O)C(c1ccccc1)N(Cc1cccc(CN(C(C(=O)OC)c2ccccc2)S(C)(=O)=O)c1)S(C)(=O)=O (configuration not stated),-3,8.3µM*,-5,10µM*,-4
CC(C)c1ccc(NC(=O)Nc2nnc([C@H]3C[C@H](O)[C@@H](CO)O3)s2)cc1,.,.,.,.,7
CCOc1ccc(NS(=O)(=O)c2ccc3[nH]cc(C(=O)N(C)C4CCCCC4)c(=O)c3c2)cc1,.,.,.,.,7
CC1Sc2ccc(C(=O)NCc3cccc(C(F)(F)F)c3)cc2NC1=O (configuration not stated),.,?,.,-28%,0
Cc1nc(-c2ccc(NC(=O)c3ccccc3)cc2)cs1,-4,-26%,-9,-6%,?
Cc1ccc(CCNC(=O)CN(C)S(=O)(=O)c2ccc3c(c2)n(C)c(=O)c(=O)n3C)cc1,-3,?,-4,9.3µM*,-1
CC1(C(=O)Nc2ccccc2)Cc2ccccc2C(=O)O1 (configuration not stated),-3,1%,-2,9.3µM*,-18
